Only some compounds are listed: those with a hit (about 21% of all), similar ones and a draw of the others.
SARS PLpro yeast: SARS-CoV PLP inhibition in yeast | Potency, µM (series often up to 32.9 µM), for the others: top-dose activity, positive = growth rescue, most hits filed as activators | AID 485353 | S. cerevisiae expressing SARS-CoV PLpro, growth rescue | 330,000 compounds, 0.19% hits; further: potency means the concentration at half of the fitted maximal effect; 0% is about no effect; nearly all actives have a fitted effect of over 55% in size
Shiga inhibitor: inhibitors of Shiga toxin in Vero cells | inhibition, % at 38.7 µM | Vero cells, Shiga toxin protein synthesis inhibition reporter | AID 2315 | 290,000 compounds, 9.2% hits; in the data active means inhibition mostly above about 28%, no sharp cut-off; inactive means mostly below about 43%; further: 0% is about no effect
Pf growth 48h: inhibits P. falciparum growth in the first generation, 48 h | P. falciparum luciferase growth in erythrocytes, 48 h | Potency, µM (doses to about 28.7 µM), for the others: at the top dose activity change, negative = inhibition, hits mostly inhibitors | 310,000 compounds, 5.9% hits | AID 504832; active means well fitted inhibition curve with a large enough effect; inconclusive means small, poorly fitted or top-dose-only effect, or another doubt; inactive means no such curve, though single readings can be large or run the other way; further: potency means the concentration at half of the fitted maximal effect; on the % scale 0 is the no-effect control and ±100 the full control effect
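Here the parasites carry a stable luciferase gene and grow inside erythrocytes in Albumax-based RPMI medium with compound for one erythrocytic cycle. Activity is scored as loss of luminescent signal.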
NS1 function inh: blocks influenza NS1 protein function | 270,000 compounds, 0.4% hits | Potency, µM (doses to about 46.1 µM), without a hit: top-dose activity, positive = more growth; further: potency means the concentration at half of the fitted maximal effect; actives are rising curves; nearly all actives have a fitted effect of over 50% in size
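Growth recovery, yeast-based: influenza A NS1 expressed in S. cerevisiae causes slow growth, and suppressors are detected by OD600. The parent strain without NS1 is used as positive control.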
Cycloheximide cs: affects cycloheximide protein synthesis inhibition readout, counter-screen. max response, %. 300,000 compounds, 12% hits. cell reporter, cycloheximide protein synthesis inhibition counterscreen; in the data active means max response mostly above about 13%, no sharp cut-off; inactive means mostly below about 14%; further: read at 38.3 µM for the half of the compounds with a filed dose; 0% is about no effect
Pf growth 96h: inhibits malaria parasite growth, 96 h. 320,000 compounds, 6.9% hits. P. falciparum luciferase reporter growth, 96 h. AID 504834. Potency, µM (highest dose often 28.7 µM), for the others: at the highest dose activity change, negative = inhibition, usual class: inhibitors; active means well fitted inhibition curve with a large enough effect; inconclusive means small, poorly fitted or top-dose-only effect, or another doubt; inactive means no such curve, though single readings can be large or run the other way; further: potency means the concentration at half of the fitted maximal effect; on the % scale 0 is the no-effect control and ±100 the full control effect
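96 h incubation, 37 C, 5% CO2, of luciferase-reporter P. falciparum-infected RBCs (2% hematocrit, 0.05% parasitemia final) with test compounds; endpoint luminescence.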
Numbers without * were called inactive; u = inconclusive; x = no result given; [ ] = remark or other dose. Unless noted, the call rests on the fitted dose curve.

SMILES | SARS PLpro yeast | Shiga inhibitor | Pf growth 48h | NS1 function inh | Cycloheximide cs | Pf growth 96h
O=C(NCCCN1CCOCC1)c1ccc(Sc2cccc(Cl)c2)c([N+](=O)[O-])c1 | -21.7% | -13.6 | 2.8% | 5.7% | -2.3 | u
O=C(Nc1cc(Oc2ccc(Cl)cc2)cc([N+](=O)[O-])c1)c1ccco1 | -37.1% | 74.3* | u | -16.9% | 47.1* | 94.6%
Nc1nnc(SCC(=O)OCC(=O)NC23CC4CC(CC(C4)C2)C3)s1 | -2.3% | 4.9 | 13.1µM* | x | -0.7 | -1.8%
COc1cccc(C2=Nn3c(nnc3-c3cc(OC)cc(OC)c3)SC2)c1 | x | -2.8 | x | x | -3.2 | x
CN(Cc1ccc(F)cc1)C(=O)c1cccc(S(=O)(=O)N2CCN(c3ccc(F)cc3)CC2)c1 | -3.4% | x | -43.5% | x | x | u
CC(C)NC(=O)NC(=O)CN1C(=O)NC(Cc2c[nH]c3ccccc23)C1=O (stereo not drawn) | -3.1% | 36.2 | 19.3% | x | 11.8 | -7.9%
CCc1nnc(NC(=O)CSc2nnc(-c3ccc(NS(=O)(=O)c4ccccc4)cc3)o2)s1 | 7.4% | -12.5 | 8.2% | -26.7% | -2.3 | u
Brc1ccc(C=Nc2ccc3c(c2)OCCOCCOCCO3)s1 | -1.2% | -2.3 | 5.9% | 11.3% | -1.7 | 324.4%
O=C(COC(=O)c1ccccc1F)c1ccc(-n2nncc2-c2ccco2)cc1 | 8.6% | 40.4 | x | -22.0% | 20.8* | u
O=S(=O)(c1ccc(Br)cc1)c1cnc2ccccc2n1 | -0.8% | -6.2 | u | x | 7.5 | 11.7µM*
COc1ccc2cc(C(=O)NCc3ccco3)c(=Nc3ccc(C(=O)O)cc3)oc2c1 | -6.3% | 112.1* | 10.4µM* | -5.9% | 54.9* | u
CCOC(=O)c1c(N)n(-c2ccc(N)cc2)c2nc3ccccc3nc12 | -15.9% | 14.7 | u | 0.0% | -1.6 | u
CC(C)c1nnc(NC(=O)c2cccc(NC(=O)C(F)(F)F)c2)s1 | 2.0% | 84.4* | 362.5% | x | 46.9* | 48.5%
Nc1nc2c(ncn2[C@@H]2O[C@H](CO)[C@@H](O)[C@@H]2O)c(=[SH+])[nH]1.O=[N+]([O-])c1ccc(O)[c]([Hg])c1 | x | x | x | -5.6% | x | x
CCCCNC(=O)c1cc2cccc([N+](=O)[O-])c2[nH]1 | -4.0% | 11.8 | 2.62µM* | -4.0% | 22.5* | u
CCCCn1nc(C(=O)N[C@@H](CCSC)c2nc3ccccc3[nH]2)c2ccccc2c1=O | x | 21.3 | u | -0.8% | -3.4 | 11.7µM*
Cc1ccc(SCC(CC(C)C)N2CCN(C)CCC2=O)cc1 (stereo not drawn) | x | 71.7* | x | x | 32.7* | x
O=C(/C=C/c1ccc(Cl)cc1)N1CCN(c2ccc([N+](=O)[O-])c(N3CCOCC3)c2)CC1 | -7.6% | -10.3 | u | 4.6% | -1.0 | 10.4µM*
CCc1ccc(CN2CCN(c3ncccn3)CC2)cc1 | 1.2% | x | u | -4.3% | 26.5* | u
CC(C)(C)c1ccc(OCCCC(=O)Nc2cccc(S(=O)(=O)N3CCOCC3)c2)cc1 | 3.7% | x | u | x | x | u
CC(=O)c1ccccc1NCC(=O)Nc1ccc(C)cc1 | -2.5% | 60.8* | 11.0% | -40.9% | 30.4* | u
O=C(N1CCOCC1)C(F)(F)C(F)(F)C(F)(F)C(F)(F)C(=O)N1CCOCC1 | 5.1% | -14.1 | 15.7% | 8.2% | -2.8 | 11.7µM*
CCOc1ccc(N=NC2C(=O)N(C(N)=S)N=C2C)cc1 (stereo not drawn) | -1.7% | x | u | -26.4% | 28.0* | -7.5%
O=C(CN1CCN(S(=O)(=O)/C=C/c2ccccc2)CC1)Nc1ccccc1N1CCOCC1 | -4.7% | -6.3 | u | -7.5% | -0.8 | 3.7µM*
CCOC(=O)C1=C(CN2CCSCC2)NC(=O)NC1c1cc(C)ccc1C (stereo not drawn) | 0.7% | -1.6 | 11.7µM* | 3.5% | -3.0 | -1.4%
Nc1ccc(Sc2ccccc2CC(=O)O)cc1 | 1.9% | -5.9 | 10.0% | 8.3% | 7.6 | 87.6%
Cn1ncc(Cl)c1C(=O)NCC1CCCO1 (stereo not drawn) | 6.5% | -4.6 | 13.6% | 10.9% | 0.5 | 56.9%
O=C(COC(=O)c1cccs1)NCCc1ccc(F)cc1 | -1.7% | x | -27.8% | x | x | 22.7%
O=C(CN1CCCCC1CO)c1ccc(OC(F)F)cc1 (stereo not drawn) | -6.0% | -3.1 | -9.0% | x | -2.1 | 15.0%

Screens as filed in PubChem.
